From PubChem BioAssay (EPA / NIEHS)
Several values for one entry are separate records, joined by “and”; a condition that tells them apart may be missing. Equal entries are not always repeated. A structure can be active in one record and inactive in another. Activity calls are given as the source filed them. The calls were made as follows: active = hit-call score of the fitted dose curve at least 0.9, where 1 is the maximum; inactive = score below 0.9.

Read-out: Thrombomodulin, THBD (gene 7056)
Assay: BSK_3C_Thrombomodulin: BioMAP Diversity Plus: 3C Assay for Thrombomodulin Biomarker Activity (AID 2283029)
Conditions: primary human endothelial cells (HUVEC); actives raise or lower the signal
Experimental: BSK_3C is a cell-based, multiplexed-readout assay that uses umbilical vein endothelium, a human vascular primary cell, with measurements taken at 24 hours after chemical dosing in a 96-well plate.BSK_3C_Thrombomodulin is an assay component measured in the BSK_3C assay. It measures Thrombomodulin antibody related to regulation of gene expression using ELISA technology.Data from the assay component BSK_3C_Thrombomodulin was analyzed into 1 assay endpoint. This assay endpoint, BSK_3C_Thrombomodulin, was analyzed with bidirectional fitting relative to DMSO as the negative control and baseline of activity. Using a type of binding reporter, gain or loss-of-signal activity can be used to understand changes in the signaling as they relate to the gene THBD. Furthermore, this assay endpoint can be referred to as a primary readout, because this assay has produced multiple assay endpoints where this one serves a signaling function. To generalize the intended target to other relatable targets, this assay endpoint is annotated to the gpcr intended target family, where the subfamily is rhodopsin-like receptor.
The levels of cell surface (or secreted, indicated by the prefix "s") biomarker endpoints were measured by ELISA. Overt cytotoxicity to cells in confluent adherent cultures (all systems other than the BT system) was assessed by measuring total protein levels using sulforhodamine B (SRB) staining in parallel cultures at the time of biomarker measurements, indicated as SRB endpoints. For proliferation assays for adherent cell types, individual cell types are cultured at sub-confluence and relative cell numbers quantified by SRB staining at time points optimized for each system (48 h: 3C and CASM3C systems; 72 h: BT and HDF3CGF systems; 96 h: SAg system). SRB was performed by staining cells with 0.1% SRB after fixation with 10% TCA and reading wells at 560 nm.Viability and proliferation of PBMC (T cells) was quantified by Alamar Blue reduction for the SAg and BT systems. For PBMC viability (referred to as PBMC Cytotoxicity within the assay endpoint names), cells were plated (75,000/well in a 96-well plate) and then chemical samples added for 1 h before addition of activators, SEB and TSST-1 (20 ng/mL final concentration each). Cells were incubated for 90 h. Then, Alamar Blue (20 uL/well) (Invitrogen, Cat DAL1100) was added for 6 h, and the plates were read with a fluorescence microplate reader at 546/580 nm (excitation/emission). For PBMC proliferation, cells were plated and activated as above but incubated for only 16 h prior to addition of Alamar Blue. Plates were read after 6 h.

SMILES | outcome | AC50
CCSC(=O)N(CC)C1CCCCC1 | inactive | –
O=C(O)C(F)(F)C(F)(F)C(F)(F)C(F)(F)C(F)(F)C(F)(F)C(F)(F)C(F)(F)F | inactive | –
Cc1cc(O)ccc1Cl | inactive | –
NS(=O)(=O)C(F)(F)C(F)(F)C(F)(F)C(F)(F)C(F)(F)C(F)(F)C(F)(F)C(F)(F)F | inactive | 10.9 µM (active) and 16.4 µM (active)
Cc1cccc([N+](=O)[O-])c1 | inactive | –
ClC1=C(Cl)[C@]2(Cl)[C@@H]3[C@@H]4C[C@@H]([C@H]5O[C@@H]45)[C@@H]3[C@@]1(Cl)C2(Cl)Cl | inactive | –
CCC(C)(CC)c1cc(NC(=O)c2c(OC)cccc2OC)on1 | inactive | –
CC(C)(O)C(=O)Nc1ccc([N+](=O)[O-])c(C(F)(F)F)c1 | inactive | –
CN(C)CCO | inactive | –
C1CC2OC2CC1C1CO1 (stereo not given) | inactive | –
Cc1ccccc1[N+](=O)[O-] | inactive | –
CCCCCCCCOC(=O)c1ccccc1C(=O)OCCCCCCCC | inactive | –
CC(C)(c1ccccc1)c1ccc(O)cc1 | inactive | –
O=S(=O)(O)C(F)(F)C(F)(F)C(F)(F)C(F)(F)F | inactive | –
CCNc1nc(NC(C)C)nc(SC)n1 | inactive | –
c1ccc(-c2ccccc2)cc1 | inactive | –
Cc1cccc(C)c1N | inactive | –
Cc1ccccc1O | inactive | –
CCCCCCCCCC[N+](C)(C)CCCCCCCCCC | inactive | –

SMILES | outcome | AC50
ClC1=C(Cl)[C@]2(Cl)[C@@H]3[C@@H](Cl)[C@H]4O[C@H]4[C@@H]3C1(Cl)C2(Cl)Cl | inactive | –
CCCN(CCC)N=O | inactive | –
Oc1c(Cl)c(Cl)c(Cl)c(Cl)c1Cl | inactive | 20 µM (active)
CCCCCCOC(=O)c1ccccc1C(=O)OCCCCCC | inactive | –
CN(C)c1nc(=O)n(C2CCCCC2)c(=O)n1C | inactive | –
Cc1cc(-c2ccc(N)c(C)c2)ccc1N | inactive | –
O=C(NC(=O)c1c(F)cccc1F)Nc1cc(Cl)c(OC(F)(F)C(F)F)c(Cl)c1 | inactive | –
Clc1ccc(C(c2ccccc2Cl)C(Cl)(Cl)Cl)cc1 (stereo not given) | inactive | –
ClC1=C(Cl)[C@]2(Cl)[C@@H]3[C@H]4C[C@H]([C@@H]5O[C@H]45)[C@@H]3[C@@]1(Cl)C2(Cl)Cl | inactive | –
O=C(O)C(F)(F)C(F)(F)C(F)(F)C(F)(F)C(F)(F)C(F)(F)C(F)(F)C(F)(F)C(F)(F)F | inactive | –
Cc1cc2c3c(c1)C(c1ccccc1)=N[C@@H](NC(=O)c1ccncc1)C(=O)N3CC2 | inactive | –
N#Cc1ccc(N(CC(N)=O)CC(F)(F)F)cc1C(F)(F)F | inactive | –
CCOCCOC(C)=O | inactive | –
Clc1ccc(C(Cl)(Cl)Cl)cc1 | inactive | –
Nc1ccc(-c2ccc(N)cc2)cc1 | inactive | –
Sc1ccccc1 | inactive | –
CCC(=O)O[C@H]1CC[C@H]2[C@@H]3CCC4=CC(=O)CC[C@]4(C)[C@H]3CC[C@]12C | inactive | –
CC(C)C(=O)OCC(C)(C)C(OC(=O)C(C)C)C(C)C (stereo not given) | inactive | –
CCOP(=S)(OCC)SCSC(C)(C)C | inactive | –
